# Measurements taken from PubChem BioAssay (NCATS).
# Results filed as inconclusive are left out. A call without a number means that no potency is given here. A number with no mark means an inactive call. Activity calls are given as the source filed them. The call rests on the fitted dose curve; in most records, active means well fitted curve in the direction sought with a large enough effect; inconclusive means small, poorly fitted or top-dose-only effect, or another doubt; inactive means no such curve, though single readings can be large; an effect the other way counts as inactive or inconclusive.
# Legend:
# [1] = Primary qHTS for inhibitors of nuclear receptor binding SET domain protein 2 (NSD2) in an isogenic RCH-ACV NSD2 p.E1099K mutant (9B) (AID 1645876)
# [2] = Primary qHTS for inhibitors of nuclear receptor binding SET domain protein 2 (NSD2) in an RCH-ACV wild type WT cells (2C) (AID 1645877)
# Further: nearly all actives have a fitted effect of over 70% in size.
# Potency means the concentration at half of the fitted maximal effect.
SMILES,Potency [1],Potency [2],"activity change, negative = viability loss [1]","activity change, negative = cell killing [2]"
CC(/C=C/[C@]1(O)[C@@]2(C)CO[C@@]1(C)C[C@@H](O)C2)=C\C(=O)O[C@@H]1O[C@H](CO)[C@@H](O)[C@H](O)[C@H]1O,inactive,inactive,,
CCNC(=O)[C@@H]1CCCN1C(=O)[C@H](CCCN=C(N)N)NC(=O)[C@H](CC(C)C)NC(=O)[C@@H](C)NC(=O)[C@H](Cc1ccc(O)cc1)NC(=O)[C@H](CO)NC(=O)[C@H](Cc1c[nH]c2ccccc12)NC(=O)[C@H](Cc1cnc[nH]1)NC(=O)[C@@H]1CCC(=O)N1,inactive,inactive,,
C=C1[C@@H]2[C@H]3OC(=O)C(=C)[C@@H]3CC[C@@](C)(O)[C@@H]2C[C@@H]1O[C@@H]1O[C@H](CO)[C@@H](O)[C@H](O)[C@H]1O,inactive,inactive,,
O=c1ccn(C2OC(CO)C(O)C2O)c(=O)[nH]1 (stereo not given),inactive,inactive,,
CC(=O)OCC1=C[C@H](O)[C@@H]2C(C(=O)O)=CO[C@@H](O[C@@H]3O[C@H](CO)[C@@H](O)[C@H](O)[C@H]3O)[C@H]12,inactive,inactive,,
C=CC(C)(O)CO[C@@H]1O[C@H](CO)[C@@H](O)[C@H](O)[C@H]1O (stereo not given in full),inactive,inactive,,
COc1ncc(-c2ccc3c(Nc4cc(Oc5cc(F)cc(F)c5)cc(C(=O)O)c4)c(S(=O)(=O)NC4CC4)cnc3c2)c(OC)n1,inactive,inactive,,
CCN[C@@H]1C[C@H](N)[C@@H](O[C@H]2OC(CN)=CC[C@H]2N)[C@H](O)[C@H]1O[C@H]1OC[C@](C)(O)[C@H](NC)[C@H]1O,inactive,inactive,,
C=C1C(=O)OC2CC(C)=C(C(C)CCCO[C@@H]3O[C@H](CO)[C@@H](O)[C@H](O)[C@H]3O)C(O)C12 (stereo not given in full),inactive,inactive,,
COCC(=O)N1CCc2cc(-c3csc(NC(=O)c4cc(OC)cc(OC)c4)n3)ccc21,inactive,inactive,,
Cc1c(CN(C)C(=O)/C=C/c2cnc3c(c2)CCC(=O)N3)oc2ccccc12,inactive,inactive,,
CC1CCC2C(C)(C)C(O)CCC2(C)C12Cc1c(O)cc3c(c1O2)CN=C3N (stereo not given),inactive,inactive,,
C[C@@H]1C(=O)O[C@H]2CC34[C@H]5C[C@@H](C(C)(C)C)C36[C@@H](OC(=O)[C@@H]6O)OC4(C(=O)O5)[C@]21O (stereo not given in full),inactive,inactive,,
C=C(C(=O)OC)C1CCC2(C)C(O[C@@H]3O[C@H](CO)[C@@H](O)[C@H](O)[C@H]3O)CC(=O)C(C)C2C1O (stereo not given in full),inactive,inactive,,
CC(C)C1=CC2=CCC3[C@](C)(CCC[C@@]3(C)C(=O)O)C2CC1=O (stereo not given in full),inactive,inactive,,
CC(=O)[C@@H]1CC[C@]2(C(=O)O)CC[C@]3(C)C(CCC4[C@@]5(C)CC[C@H](O)C(C)(C)C5CC[C@]43C)C12 (stereo not given in full),7.96 µM (active),inactive,,
C/C=C(\C)C(=O)O[C@@H]1CC2[C@@H](CC=C3C[C@@H](O[C@H]4C[C@H](OC)[C@H](O[C@H]5C[C@H](OC)[C@H](O[C@H]6C[C@H](OC)[C@H](O[C@H]7C[C@@H](OC)[C@H](O[C@@H]8O[C@H](CO)[C@@H](O)[C@H](O)[C@H]8O)[C@@H](C)O7)[C@@H](C)O6)[C@@H](C)O5)[C@@H](C)O4)CC[C@@]32C)[C@@]2(O)CC[C@H](C(C)=O)[C@@]12C (stereo not given in full),,,-12.3% [at 9.23 µM],-18.8% [at 9.23 µM]
CC1[C@@H](O)[C@@H](O)C2[C@]3(C)C(C[C@H]4OC(=O)[C@H](O)[C@]1(O)[C@@]24C)C(C)(O)C[C@H](O)[C@H]3O (stereo not given in full),inactive,inactive,,
CC(C(=O)O)C1CCC2(C)C3C(=O)C=C4C(CCC(=O)C4(C)C)C3(C)CCC12C (stereo not given),inactive,inactive,,
CC(=C/C(=O)O)/C=C/[C@]1(O)[C@@]2(C)CO[C@]1(C)C[C@H](O[C@@H]1O[C@H](CO)[C@@H](O)[C@H](O)[C@H]1O)C2,inactive,inactive,,
NCc1ccc(OCCCc2sc(-c3ccc4c(c3)/C(=N/Nc3nc5ccccc5s3)CCC4)nc2C(=O)O)cc1,inactive,5.15 µM (active),,
C[C@@H]1CC[C@]2(C(=O)O[C@@H]3O[C@H](CO)[C@@H](O)[C@H](O)[C@H]3O)CC[C@]3(C)C(=CCC4[C@@]5(C)C[C@@H](O)[C@H](O)C(C)(C)C5CC[C@]43C)C2[C@]1(C)O (stereo not given in full),inactive,inactive,,
C=C1CCC2C(C)(COC3OC(COC(=O)CC(=O)O)C(O)C(O)C3O)CCCC2(C)C1CCC1=CCOC1=O (stereo not given),inactive,inactive,,
CCC/C=C/C(=O)O[C@H]1CC(C)(C)CC2[C@]13[C@H](O)O[C@@]21CCC2[C@@]4(C)CC[C@H](O[C@@H]5O[C@H](C(=O)O)[C@@H](O)[C@H](O[C@@H]6O[C@H](CO)[C@H](O)[C@H](O)[C@H]6O[C@@H]6O[C@@H](C)[C@H](O)[C@@H](O)[C@H]6O[C@@H]6OC[C@](O)(CO)[C@H]6O)[C@H]5O[C@@H]5O[C@H](CO)[C@H](O)[C@H](O)[C@H]5O)C(C)(C)C4CC[C@@]2(C)[C@]1(C)C[C@H]3OC(C)=O (stereo not given in full),,,-22.9% [at 9.23 µM],-16.1% [at 9.23 µM]
CCC(NC(=O)CC(NC(=O)C(CO)NC(=O)C(CC)NC(=O)c1ccc[nH]1)c1ccccc1)C(=O)O (stereo not given),inactive,inactive,,
